Data taken from publication PMC4336329 (PLoS ONE, 2015).
Hit rate of the full screen: of about 310,000 compounds, about 14,000 (4.5%) showed an effect of 50% or more. Effects have a minus sign here. What follows is part of a selection rich in strong results, with near analogues and random picks from the rest.

What follows are compounds tested against human ether-à-go-go-related gene (hERG) potassium channel (human, UniProt Q12809) (assay: primary screen, population patch clamp on CHO cells stably expressing hERG; higher = less effect of the substance).
Sequence of human ether-à-go-go-related gene (hERG) potassium channel (Q12809 whole entry, looked up): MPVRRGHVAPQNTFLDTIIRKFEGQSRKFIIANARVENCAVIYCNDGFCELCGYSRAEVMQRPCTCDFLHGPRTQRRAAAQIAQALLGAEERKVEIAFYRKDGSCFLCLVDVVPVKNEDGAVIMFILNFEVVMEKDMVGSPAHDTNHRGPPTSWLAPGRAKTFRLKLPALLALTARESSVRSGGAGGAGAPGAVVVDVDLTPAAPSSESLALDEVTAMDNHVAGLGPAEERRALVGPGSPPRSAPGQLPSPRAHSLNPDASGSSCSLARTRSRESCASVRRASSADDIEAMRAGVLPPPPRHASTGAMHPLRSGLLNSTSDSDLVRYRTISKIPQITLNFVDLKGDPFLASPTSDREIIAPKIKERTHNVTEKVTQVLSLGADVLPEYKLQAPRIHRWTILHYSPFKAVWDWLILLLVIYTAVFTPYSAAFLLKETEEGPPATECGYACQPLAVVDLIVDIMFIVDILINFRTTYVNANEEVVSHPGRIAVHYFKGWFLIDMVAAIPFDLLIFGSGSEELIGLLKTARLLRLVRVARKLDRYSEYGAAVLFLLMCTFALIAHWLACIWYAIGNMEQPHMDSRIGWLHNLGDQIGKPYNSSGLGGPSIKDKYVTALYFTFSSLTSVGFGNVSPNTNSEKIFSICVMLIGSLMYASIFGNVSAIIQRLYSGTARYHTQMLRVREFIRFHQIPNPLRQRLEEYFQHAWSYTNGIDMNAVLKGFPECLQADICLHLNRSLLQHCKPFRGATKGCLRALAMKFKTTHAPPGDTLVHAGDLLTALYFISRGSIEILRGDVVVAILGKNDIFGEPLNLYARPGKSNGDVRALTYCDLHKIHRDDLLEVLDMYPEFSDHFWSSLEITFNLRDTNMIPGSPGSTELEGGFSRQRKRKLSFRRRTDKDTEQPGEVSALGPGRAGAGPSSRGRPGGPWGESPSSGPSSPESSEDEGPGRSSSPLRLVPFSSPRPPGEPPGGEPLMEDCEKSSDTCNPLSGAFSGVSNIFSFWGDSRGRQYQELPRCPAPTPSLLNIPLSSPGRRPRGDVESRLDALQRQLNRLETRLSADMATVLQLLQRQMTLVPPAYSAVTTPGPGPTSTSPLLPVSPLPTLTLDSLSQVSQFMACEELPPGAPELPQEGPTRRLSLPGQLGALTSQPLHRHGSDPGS
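Note: peak tail current of the secondary pulse compared with the same well before compound.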

Structure (SMILES)	hERG current change (%, negative = inhibition) at 10uM [%]
Cc1cc(=O)oc2c(C(=O)/C=C\c3cccs3)c(O)ccc12	11.1
CC(C)Sc1nc2c([nH]1)c(=N)ncn2Cc1ccccc1	-5.52
CC(=O)Nc1ccc(C(=O)OCC(=O)NCc2ccccc2)cc1	11.9
Cc1ccc(NC(=O)/C=C/c2ccc3c(c2)OCO3)cc1S(=O)(=O)N1CCOCC1	-13
CN(C(=O)COC(=O)CCC(=O)c1ccccc1)c1c(N)n(Cc2ccccc2)c(=O)[nH]c1=O	14.1
Cc1ccc(S(=O)(=O)N2CCN(C(=O)CN3C(=O)c4ccccc4C3=O)CC2)c(C)c1	9.02
CCOc1ccc(NC(=O)Cn2sc3nc(C)cc(C)c3c2=O)cc1	4.94
CCN(CC)S(=O)(=O)c1ccc(S(=O)(=O)N2CCCC2C(=O)O)cc1 (centres unmarked)	-0.323
Cc1c(C(=O)O)oc2ccc(S(=O)(=O)NCCC3=CCCCC3)cc12	0.629
CCCn1c(=O)c2ccccc2n2c(SCc3c(C(=O)OCC)oc4ccccc34)nnc12	-43.5
CCc1ccc(CN2CCC(n3nccc3NC(=O)C3CCCC3)CC2)cc1	-76.3
CN1CCN(c2ccc(S(=O)(=O)N3CCCCC3)cc2NC(=O)Cc2ccccc2F)CC1	-31
Cc1ccc(OCC(=O)NC(C)c2ccccc2)cc1 (centres unmarked)	-1.19
CC(C)(C)c1nnc(NC(=O)CCS(=O)(=O)c2ccccc2)s1	5.03
COc1ccc(CNC(=O)COC(=O)c2n[nH]c3ccccc23)cc1	7.27
N#Cc1nc(COc2ccc(Br)cc2)oc1NCCN1CCOCC1	-56.6
CCN(CC)CCn1c2c(c(SCC(=O)Nc3cc(OC)cc(OC)c3)nc1=O)CCC2	-70.1
Cc1sc2ncn(CC(=O)NCc3ccco3)c(=O)c2c1-c1ccccc1	-11.8
CC(=O)N1CCN(Cc2nc3cc(NC(=O)c4ccc(F)cc4)ccc3n2C)CC1	-8.9
CCCCS(=O)CC(CS(=O)CCCC)OC(=O)c1ccccc1 (centres unmarked)	-35.2
Cc1ccc(CNC(=O)CN2C(=O)CSc3ccc(S(=O)(=O)N4CCC(C)CC4)cc32)cc1	-27.4
CCOC(=O)N1CCN(S(=O)(=O)c2ccc(C(=O)Nc3sc4c(c3C#N)CC(C)(C)NC4(C)C)cc2)CC1	14.6

Structure (SMILES)	hERG current change (%, negative = inhibition) at 10uM [%]
Fc1ccc(-n2c(-c3ccc4ccccc4n3)n[nH]c2=S)cc1Cl	31
Cc1occc1C(=O)N/N=C/c1ccc(-c2cccc([N+](=O)[O-])c2)o1	1.37
CSCC(C)N1CCC(CO)(CCCc2ccccc2)CC1 (centres unmarked)	-55.7
CCn1c(=O)c(C(=O)NCCc2ccccc2)c(O)c2ccccc21	19.7
COc1ccc(N2CCN(C(=O)c3ccccc3Br)CC2)c([N+](=O)[O-])c1	-65.5
O=C(Nc1ccccc1)OCC1CCCN2CCCCC12 (centres unmarked)	-39.4
COc1ccc(NC(=O)C2CCCN(c3ncccn3)C2)cc1 (centres unmarked)	3.4
COc1ccc(NC(=S)Nc2ccccn2)cc1	13.5
Cc1cccc(CN2CCC(C(=O)Nc3cccc(-c4cscn4)c3)CC2)n1	-48.2
COc1ccccc1C(CNC(=O)c1ccc(NS(=O)(=O)c2ccc(F)c(C)c2)cc1)N(C)C (centres unmarked)	-24.4
COc1ccc(C(=O)N/N=C/c2ccc(OC)c(CN3CCc4cc(OC)c(OC)cc4C3C)c2)cc1 (centres unmarked)	-76
CCN(CC)C(=O)C(=O)N/N=C/c1cccc(Br)c1	-8.07
COc1ccccc1N1CCN(C(=O)c2ccc(Br)s2)CC1.Cl	-46.3
CC1(C)Cc2c(cnn2-c2cccc(F)c2)C(NC(=O)Cn2cccn2)C1 (centres unmarked)	-11.5
C=CCn1cc(C(=O)NCCCOC)c(=O)c2cc(S(=O)(=O)N(CC)CC)ccc21	-30.5
Cc1ccccc1NC(=O)c1csc2c1CCCC2	-20.9
N#C/C(C(=O)N1CCOCC1)=C1\Nc2ccccc2S1	2.1
Cl.OC(COc1ccc(Br)cc1)CN1CCCC1 (centres unmarked)	-24.3
C=CCNc1oc(-c2cccs2)nc1S(=O)(=O)c1ccccc1	-24.7
Cc1ccnc(Nc2nc3ccccc3s2)n1	-4.71
N=c1c2c3c(sc2ncn1Nc1ccccc1)CCC3	-29.6
CCc1noc(C)c1C(=O)N1CCN(S(=O)(=O)c2cccs2)CC1	-23.5

Structure (SMILES)	hERG current change (%, negative = inhibition) at 10uM [%]
CCn1c(-c2ccc(N(C)C)cc2)nc2ccccc21	-50.3
O=C(COC(=O)C12CC3CC(CC(C3)C1)C2)Nc1ccc([N+](=O)[O-])cc1Br	8.64
O=C(CSc1nc2c(c(C(F)(F)F)n1)CCc1ccccc1-2)NCc1ccc(F)cc1	14.2
CC(=O)c1ccc(N2CCCC2)c(F)c1	1.88
Cc1ccsc1S(=O)(=O)N1CCCC(CCC(=O)NCc2ccccc2F)C1 (centres unmarked)	5.38
Cc1ccc(C(=O)N2CCc3ccccc32)cc1	-7.42
COc1ccc(N2CCN(C(=O)CCc3nnc4ccc(N5CCOCC5)nn34)CC2)cc1	-5.83
CSc1nsc(SCC(=O)Nc2ccc(OC(C)=O)cc2)n1	4.1
Cn1nc(C(=O)N2CCCCC2)c2c1-c1ccccc1S(=O)(=O)C2	14.7
NC(=O)C1CCN(CC(=O)Nc2ccccc2Sc2ccccc2)CC1	-35.3
O=C(c1ccccc1)n1ccc2ccccc21	-28
Cc1ccc(-n2c(-c3ccc(Br)cc3)c[n+]3c2CCc2ccc4cccnc4c2-3)cc1.[Br-]	-74.2
COC(=O)N/N=C\c1ccc(-c2cc(Cl)c(Cl)cc2Cl)o1	-1.58
C=CCn1c(CCNC(=O)c2cccs2)nnc1SCC(=O)c1ccc(Br)cc1	-67.1
Cc1nn(C2CCS(=O)(=O)C2)c(Cl)c1/C=C/C(=O)OCC(=O)c1cc(C)n(-c2ccc(F)cc2)c1C (centres unmarked)	4.11
COc1ccccc1N1CCN(Cc2nc(N)nc(Nc3ccc(C)c(Cl)c3)n2)CC1	-75.5
COc1ccccc1/C=C/C(=O)NCC(=O)N/N=C(/C)c1ccco1	7.74
CCOc1ccc(S(=O)(=O)N2CCC(C(=O)N3CCN(c4ccccc4)CC3)CC2)cc1	-18
Cc1ccc(CCN2C(Nc3ccccc3)=NC[C@@H]2C)cc1	-35.9
COC(=O)CSc1nnc(SCc2ccc(Cl)cc2)s1	-0.477
Cc1ccc2c(c1)C(c1ccccc1)N(C(=O)c1ccc(F)cc1)CC(=O)N2 (centres unmarked)	-6.99
O=C(Nc1ccc2c(c1)CCC2)C1CCN(c2ncccn2)CC1	20.6

Structure (SMILES)	hERG current change (%, negative = inhibition) at 10uM [%]
COCCn1c(Cc2ccccc2)nnc1SCC(=O)Nc1cc(C)on1	-5.36
CCOC(=O)c1c(NC(C)=O)sc2c(OC(C)=O)cccc12	8.8
O=Cc1cc([N+](=O)[O-])ccc1N1CCOCC1	-19.3
Cc1ccc(S(=O)(=O)N2CCN(C(=O)C3CSC4(C)CCC(=O)N34)CC2)cc1C (centres unmarked)	-13.8
Cc1ccccc1C(=O)NNC(=O)Nc1ccccc1	11.6
O=C(NCCc1ccccc1)c1ccccc1Cl	3.33
O=C1C(=O)N(CCCN2CCOCC2)C(c2ccc(F)cc2)/C1=C(/O)c1ccccc1 (centres unmarked)	23
Cc1cnc(CN2CCCC(C(=O)c3ccc4c5c(cccc35)CC4)C2)[nH]1 (centres unmarked)	-31.7
Cc1ccc(C(=O)C2CN(C)CC2C(=O)c2ccc(C)cc2)cc1 (centres unmarked)	-57
O=C(C1CC(=O)N(c2ccc(Cl)cc2)C1)N1CCCCCC1 (centres unmarked)	-8.92
O=C(CN1CCCC1)Nc1ccccc1Sc1ccc(Cl)cc1	-31.1
CCOC(=O)c1c(NC(=O)C2C3C=CC(C3)C2C(=O)O)sc2c1CC(C)CC2 (centres unmarked)	19.6
CCCOC(=O)c1c(NC(=O)C2C3C=CC(C3)C2C(=O)O)sc2c1CCC(C)C2 (centres unmarked)	-59.3
Cc1cc2n(c(=O)c1C#N)CCCN2c1cccc(Cl)c1	-65
N#Cc1ccc(Oc2ccc(C(F)(F)F)cc2NC(=O)c2ccc(F)cc2)cc1	-70.2
C=CCn1c(SCC(=O)Nc2cccc(S(=O)(=O)N(C)c3ccccc3)c2)nnc1C1CC1	-69.8
COc1cc2c(cc1OC)CN(C(=O)c1cc(Cl)nc(Cl)c1)CC2	12.1
Cc1cc(N)ccc1N=Nc1c(C)n(C)n(-c2ccccc2)c1=O	-5.57
Cc1ccc2c(c1)N(C(=O)CCC(=O)N1CCN(c3ccccn3)CC1)CCO2	-52.2
Cc1ccsc1C(=O)NCC(C)(C)N1CCOCC1	-9.41
